# Source: PubChem BioAssay (The Scripps Research Institute Molecular Screening Center)
# proKLK7 act: proKLK7 zymogen activators, primary screen, biochemical, fluorescence intensity. Kallikrein-7 (Homo sapiens), P49862. purified proKLK7, EDANS-DABCYL substrate fluorescence; 100% is mature enzyme control, 0% vehicle. activation, % at 7 µM. 0.9% of 370,000 active;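 active = activation above the mean of all tested compounds plus 3 SD, computed per campaign excluding outliers beyond control limits, cut at about 13% in these data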
# Target sequence (P49862 whole entry, looked up): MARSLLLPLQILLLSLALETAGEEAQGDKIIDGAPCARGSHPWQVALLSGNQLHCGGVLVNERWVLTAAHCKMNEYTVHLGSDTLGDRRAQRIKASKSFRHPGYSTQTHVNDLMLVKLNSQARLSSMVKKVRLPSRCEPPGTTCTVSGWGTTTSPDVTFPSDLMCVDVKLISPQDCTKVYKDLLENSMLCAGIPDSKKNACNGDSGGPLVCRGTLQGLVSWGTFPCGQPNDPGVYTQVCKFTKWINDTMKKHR
# MsrA inhibitor: bovine MsrA enzyme inhibitors, primary screen, biochemical, absorbance, HTS. purified bovine MsrA, absorbance read-out. 0.75% of 360,000 active. inhibition, % at 15.5 µM. Methionine sulfoxide reductase A (Bos taurus). AID 651718, 2012; in the data active = inhibition above about 4.5%;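 also: 0% = vehicle wells with enzyme and 100% = reference inhibitor wells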
# SMARCA2 act: SMARCA2 (BRM) function activators, primary screen, cell-based, luminescence, high throughput. MG213 cells, MMTV-luciferase reporter, dexamethasone, overnight. 1% of 370,000 active. activation, % at 9.1 µM; in the data active = activation above about 7.8%;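 also: 0% = vehicle wells and 100% = reference activator wells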
# MsrA act: bovine MsrA enzyme activators, primary screen, biochemical, absorbance, HTS; Methionine sulfoxide reductase A (Bos taurus); purified bovine MsrA, absorbance read-out; activation, % at 10.6 µM; 0.3% of 360,000 active; AID 602163, 2012; in the data active = activation above about 7.5%;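 also: 0% = vehicle and 100% = reference activator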
# SMARCA2 act conf: SMARCA2 (BRM) function activators, confirmation, cell-based, luminescence, triplicate | shares compounds with SMARCA2 act | MG213 cells, MMTV-luciferase with dexamethasone, overnight; MG213 cells expressing E1A, Rb sequestered; DMSO wells 0%, reference activator 100% | activation, % at 9.1 µM | 30% of 3,500 active | AID 652260, 2013;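 active = activation above its plate's cutoff, the mean activation of tested wells plus 3 SD, cut at about 7.9% in these data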
# VP16 Luc act: GAL4-VP16 luciferase reporter activation, counter-screen for SMARCA2 (BRM) activator project, cell-based, pG5luc, luminescence, high throughput; activation, % at 9.1 µM; AID 686939, 2013; shares compounds with SMARCA2 act; HEK293 GAL4-VP16 pG5luc reporter; scaled: DMSO wells 0%, SAHA wells 100%; 41% of 3,500 active;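 active = activation above the solvent-only control well mean plus 3 SD, averaged across control plates, cut at about 5.2% in these data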
# * hit, by the source's call; . = no result given. Only some compounds are listed: those with a hit (about 2.8% of all), similar ones and a draw of the others.
SMILES,proKLK7 act,MsrA inhibitor,SMARCA2 act,MsrA act,SMARCA2 act conf,VP16 Luc act
CC(=O)Nc1cccc(NC(=O)C2CC(=O)N(c3ccc(C)cc3)C2)c1 (configuration not stated),0,0,9.5*,-1,3,0
O=C(Nc1ccccc1C(=O)NCc1ccccc1)C1=CSCCO1,0,0,12*,-3,-2,1
CC1CCc2c(sc(NC(=O)CSc3nnc(-c4ccccc4)o3)c2C#N)C1 (configuration not stated),2,0,9.9*,-9,-3,1
Cc1ccc(-c2cn(-c3ccccc3)c(SCC(N)=O)n2)cc1C,0,0,9.8*,-4,3,6.6*
CN(C)CCNC(=O)c1cccc2ccc(-c3ccc(-c4ccccc4)cc3)nc12,-21,0,8.6*,-3,24*,0
COC(=O)[C@]12C[C@H](CC(=O)NCc3ccc(C)o3)C(=O)N(Cc3ccccc3)C1=C[C@H](COCc1ccccc1)O[C@@H]2C,1,.,-4,.,.,.
CC(=O)Nc1ccc(C(=O)Nc2ccc(S(=O)(=O)N3CCCC3)cc2)cc1,0,-1,-1,-1,.,.
CCOc1ccc(S(=O)(=O)N2CCN(C(=S)NC3CC3)CC2)cc1,0,-1,-4,-3,.,.
CN(C)c1ccc(/C=C/C(=O)c2ccccc2)cc1[N+](=O)[O-],0,0,9.3*,-4,7,1
COc1ccccc1-c1nn2c(-c3ccco3)nnc2s1,-1,1,15*,-2,26*,10*
COc1ccc(-c2ccc(SCC(=O)N3c4ccccc4CC3C)nn2)cc1OC (configuration not stated),0,1,13*,-2,2,4
CCCC(=O)Nc1ccc(NC(=O)c2ccco2)c(OC)c1,0,1,9.7*,-2,7,6.5*
N#Cc1ccc2nc(-c3ccc(CN4CCC(n5cc(-c6ccccc6)[nH]c5=O)CC4)cc3)c(-c3ccccc3)nc2c1,-3,2,-1,.,.,.
COC(=O)[C@]12C[C@H](CC(=O)NCC34CC5CC(CC(C5)C3)C4)C(=O)N(Cc3ccc(Cl)cc3Cl)C1=C[C@H](C1CCCC1)O[C@@H]2C,0,.,8,.,.,.
Cc1ccc(NC(=O)c2cc(S(=O)(=O)N3CCOCC3)ccc2Cl)cc1S(=O)(=O)N1CCOCC1,1,1,-3,-4,.,.
C=CCN1[C@H](CO)[C@H](c2ccccc2)[C@@H]1C#N,0,.,-3,.,.,.
C/C(=N\Nc1ccc(Cl)c(C(=O)O)c1)c1cccc2ccccc12,1,2,3,-3,.,.
CC(=O)c1cccc(N/C=C\C(=O)c2ccc(C)cc2)c1,1,1,10*,-7,9.6*,9.8*
COc1ccc(NC(=O)c2sccc2C)cn1,0,0,14*,-8,3,2
CCOC(=O)c1[nH]c2cc(OC)c(OC)cc2c1NC(=O)c1nonc1C,-1,2,9.9*,1,-2,-2
O=C(CN1CCCCC1)Nc1c2c(nc3ccccc13)N(c1ccccc1)CC2,-27,3,11*,-3,9.4*,2
CCc1ccc(OCC(=O)NC(=S)Nc2ccc(F)cc2)c(Br)c1,0,0,8.9*,2,4,3
O=C(Nc1ccccc1)c1nccn1Cc1ccc(F)cc1,-1,-1,9.9*,-11,3,3
NC1=NC(=O)/C(=C\C=C\c2ccccc2)S1,4,3,7,4,.,.
O=C(Cc1cccs1)N1CCC(c2nc3c(nnn3Cc3ccccc3)c(=O)[nH]2)CC1,0,-2,2,-2,.,.
SMILES,proKLK7 act,MsrA inhibitor,SMARCA2 act,MsrA act,SMARCA2 act conf,VP16 Luc act
COc1ccc(-c2cc(C(=O)OCC(=O)NC(C)(C)C)c3ccccc3n2)cc1,.,.,.,-1,.,.
Clc1cccc(-c2nc3ccc(Cl)cn3c2Cc2ccsc2)c1,.,.,.,-2,.,.
COc1ccc2[nH]c(=O)c(C(c3nnnn3C(C)(C)C)N(Cc3ccco3)CC3CCCO3)cc2c1 (configuration not stated),3,0,12*,-5,-3,1
O=C(NC1CC1)C1=C[C@H](c2ccc(Br)cc2)C[C@H](OCc2ccc(CO)cc2)O1,0,1,-1,-3,.,.
CN(CC(=O)Nc1ccc(F)cc1)C(=O)c1ccc(-c2ccc(F)cc2)o1,0,0,-3,0,.,.
O=C(c1ccncc1F)N1CCC(n2nnc3ncccc32)CC1,0,.,8.1*,.,0,-1
O=C(Nc1ccc2c(c1)oc1ccccc12)c1ccc2c(c1)OCO2,-1,1,8.9*,0,7,-1
Cc1cnc(NC(=O)CCCc2nc3ccccc3s2)s1,-1,0,27*,-4,29*,-1
C[C@@H]1CN([C@H](C)CO)C(=O)CCCn2nncc2CO[C@H]1CN(C)S(=O)(=O)c1ccc(Oc2ccccc2)cc1,0,0,-5,-1,.,.
CCCCCN1CCCCC(NC(=O)c2ccc(C)cc2)C1=O (configuration not stated),0,.,-1,.,.,.
CCCN(CCC)CCCNC(=S)Nc1ccc2nc(N3CCN(C)CC3)cc(C)c2c1,4,1,10*,-4,8.3*,1
C=CCNC(=O)N1CCC(c2nc3ccc(Cl)cc3[nH]2)CC1,0,.,9.7*,.,-3,2
COc1ccc(/C=N/N2CCN(C)CC2)cc1OC,1,1,-1,-11,.,.
COc1ccccc1C(=O)Nc1ccc2c(c1)nc1n2CCSC1,-77,-1,8.9*,-15,15*,5.6*
Cc1nnc(NC(=O)c2ccc3c(c2)OCO3)s1,0,1,10*,-8,7,9.5*
O=Cc1ccc(N2CCCCC2)cc1,0,-1,-3,-2,.,.
CCOC(=O)N[C@@H](CC(C)C)C(=O)N1CCC[C@H]1C(=O)NCc1ccccc1,0,0,-1,.,.,.
Cc1ccc(/C=c2\sc3n(c2=O)CN(c2cccc(Br)c2)CN=3)o1,3,2,0,-4,.,.
CCN(CC)C(=O)COC(=O)c1cc(-c2ccc(OC)cc2)nc2ccccc12,0,1,-3,-2,.,.
Cc1ccc(NC(=O)NNC(=O)CCn2nc(C)c([N+](=O)[O-])c2C)cc1C,0,.,-3,.,.,.
O=C(CCN=C1NS(=O)(=O)c2ccccc21)Nc1ccc(Cl)cc1F,0,0,-2,-2,.,.
Cc1cc(N2CCN(C)CC2)nc2ccc(NC(=O)c3ccccc3F)cc12,-1,3,0,-2,.,.
O=C(COc1ccc(Br)cc1)NNC(=O)Cc1ccc(S(=O)(=O)N2CCOCC2)s1,1,-1,-1,-6,.,.
CS/C(=N\N(C)C(N)=O)c1ccccc1,0,0,8.4*,-3,1,0
